These results are taken from PubChem BioAssay AID493220 (National Center for Advancing Translational Sciences (NCATS), 2011).

Molecules are shown by their SMILES. Inconclusive results are not listed. The source made the active and inactive calls. Calls come from the whole dose curve.

Chain of Polyunsaturated fatty acid lipoxygenase ALOX15 (Homo sapiens) (P16050 whole entry, looked up): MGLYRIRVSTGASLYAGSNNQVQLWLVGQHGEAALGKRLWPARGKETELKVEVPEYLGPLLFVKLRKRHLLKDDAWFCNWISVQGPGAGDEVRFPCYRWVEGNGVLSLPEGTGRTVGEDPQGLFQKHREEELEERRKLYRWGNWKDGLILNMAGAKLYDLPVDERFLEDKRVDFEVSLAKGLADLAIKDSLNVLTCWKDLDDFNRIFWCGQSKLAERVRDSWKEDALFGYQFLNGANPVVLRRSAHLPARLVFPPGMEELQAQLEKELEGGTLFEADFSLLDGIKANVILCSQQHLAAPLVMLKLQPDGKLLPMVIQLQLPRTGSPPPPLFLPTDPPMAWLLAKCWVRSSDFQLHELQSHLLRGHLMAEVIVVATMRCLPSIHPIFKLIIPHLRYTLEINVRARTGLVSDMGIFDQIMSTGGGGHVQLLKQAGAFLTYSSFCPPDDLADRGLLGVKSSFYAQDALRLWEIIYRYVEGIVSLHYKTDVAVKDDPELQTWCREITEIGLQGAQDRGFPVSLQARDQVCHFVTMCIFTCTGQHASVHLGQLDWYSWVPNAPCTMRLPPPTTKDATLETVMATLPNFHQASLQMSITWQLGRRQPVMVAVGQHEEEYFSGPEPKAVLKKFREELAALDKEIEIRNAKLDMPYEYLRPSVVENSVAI

For this assay, the target named is Polyunsaturated fatty acid lipoxygenase ALOX15 (Homo sapiens) (UniProt P16050). Briefly: Inhibitors of 12-hLO (12-human lipoxygenase): 15hLO-1 Cuvette-Based Inhibition Counterscreen Assay for 12hLO Followup Compounds. To be noted: purified 15hLO-1, UV 234 nm product formation. As to the method:
Human lipoxygenase 15hLO-1 is a member of the closely related lipoxygenase family of enzymes which catalyze the site-specific oxidation of arachidonic acid to various hormone precursor molecules and as such is a candidate for drug development in a variety of disease areas, such as cancer and inflammation. The enzyme activity of 15hLO-1 was determined by a direct measurement of product formation by monitoring the absorbance at 234 nm in a 2 mL cuvette. IC50 values of inhibitors were obtained by measuring the enzymatic rate at a variety of concentrations (Carroll et al, Segraves et al). A purified preparation of human 15hLO-1 was supplied by Professor Ted Holman, University of California, Santa Cruz. This assay was run against 12hLO followup compounds with the goal of identifying selective 12hLO inhibitors. Assay Provider: Holman, T.R., University of California, Santa Cruz Screening Center PI: Austin, Christopher P. Screening Center: NIH Chemical Genomics Center
For control experiments, 2 mL of substrate buffer (10 uM arachidonic acid / 25 mM HEPES / 0.01% (v/v) Triton X-100, pH 8.0) was aliquoted in a cuvette with a magnetic stir bar. After equilibrium was ensured, an aliquot of inhibitor solvent was added (DMSO), and equilibrium was once again assured. The reaction was started by adding enzyme to the cuvette and the reaction was followed until completed. The inhibition experiments were performed as above, except the actual inhibitory compound was added instead of vehicle. To achieve an IC50, typically 5 concentrations of the inhibitor were studied. If the inhibitor concentration was constant, then five different reaction volumes were used. Step \ Parameter \ Value \ Description 1; UV-Vis; 234 nm; Equilibration 2; Reagent; 2 mL; Substrate buffer 3; UV-Vis; 234 nm; Equilibration 4; Reagent; varies; Compound 5; UV-Vis; 234 nm; Equilibration 6; Reagent; 50-200 nM; Enzyme 12-hLO 7; UV-Vis; 234 nm; Enzymatic reaction Step \ Notes 1; Blank cuvette to air. 2; 10 uM AA, 25 mM HEPES, 0.01% Triton X-100, pH 8. 3; No change in absorbance ensured. 4; Compound vehicle or compound in various concentrations depending on potency. 5; No change in absorbance ensured. 6; Enzyme concentration to achieve reaction rate between 0.02 and 0.04 AU/s. 7; Enzymatic reaction visualized until completion.
`O=C(Nc1nnc(-c2ccc(Cl)cc2)o1)c1ccccc1Br`: the outcome was inactive. Take `CC1=NN(c2ccc(Cl)cc2)C(=O)C1C(c1cccc(O)c1)c1c(C)[nH]n(-c2ccc(Cl)cc2)c1=O` (stereo not given): the Potency was 22.8 µM (active). The same measure, in the same setting: as for `CCc1cc(-c2n[nH]c(C)c2Oc2ccc(C(C)C)cc2)c(O)cc1O`, the figure is 3.87 µM (active); as for `Oc1ccc(-c2csc(-c3ccccc3)n2)cc1O`, 0.67 µM (active). As to `COc1cc(CNc2ccc(N3CCCC3)cc2)ccc1OCc1ccccc1`, the molecule was classed as inactive. With `CCOC(=O)CNC(c1ccccc1)c1cc(Br)ccc1NC(=O)CCN1CCOCC1` (stereo not given), the molecule was classed as inactive. For `O=C(CSc1n[nH]c(-c2ccccc2)n1)c1ccc(O)c(O)c1`, the Potency is 5.77 µM (active). Same read-out and setting: as for `COc1ccc(/C=C/c2nc(-c3ccccc3O)n[nH]2)cc1`, the figure is 11.2 µM (active). Consider `CCOC(=O)Cc1cc(=O)n(-c2nc3ccccc3s2)[nH]1`, for which the molecule was classed as inactive. With `CC1=NN(c2ccc(Cl)cc2)C(=O)C1C(c1ccccc1O)c1c(C)[nH]n(-c2ccc(Cl)cc2)c1=O` (stereo not given), the Potency is 20 µM (active). On the same count and under the same terms, as for `COc1cccc(-c2cnc(NCc3cc(Cl)ccc3O)n2C)c1`, the figure is 32.9 µM (active); as for `Oc1ccc(C2=Nn3c(nnc3-c3ccco3)SC2)cc1O`, 39.1 µM (active). On the same count and under the same terms, as for `COc1ccc(-c2n[nH]c(C(F)(F)F)c2-c2cc3ccccc3o2)c(O)c1`, the figure is 6.5 µM (active). `COc1cc(CNc2ccc(O)cc2)cc(Br)c1OCc1ccccc1F`: the molecule was classed as inactive. In the case of `O=C(Nc1nnc(-c2ccccn2)o1)c1ccc(Br)cc1`, the outcome was inactive. Take `Cc1cccnc1NCc1ccc(O)c2ncccc12`: the Potency is 23.9 µM (active). Same read-out and setting: as for `O=S(=O)(Nc1ccc(O)c(Sc2nc3ccccc3s2)c1)c1ccc(Cl)cc1`, the figure is 12.6 µM (active). Take `Cc1[nH]nc(-c2ccc(O)cc2O)c1Oc1ccccc1`: the Potency was 15.6 µM (active).

`Cc1ccc(C(=O)Nc2nnc(-c3ccco3)o2)cc1C`: the molecule was called inactive. Turning to `O=C1c2ccccc2NC(c2ccc(Cl)cc2Cl)N1O` (stereo not given), the Potency was 37.4 µM (active). For `CCCOC(=O)c1ccc(Oc2c(-c3ccc(O)cc3O)n[nH]c2C)cc1`, the Potency is 6.81 µM (active).

In the case of `c1ccc(-c2nc(NCc3cccnc3)c3oc4ccccc4c3n2)cc1`, the Potency was 31 µM (active). In the case of `O=C(NC(=S)Nc1ccccc1N1CCCC1)c1ccc([N+](=O)[O-])cc1`, the call was inactive. Turning to `CC(Oc1ccc(Cl)cc1Cl)C(=O)NC1=NN(c2ccccc2)C(=O)C1` (stereo not given), the Potency was 65 µM (active). Same read-out and setting: next, `N#CC1=C(N)Oc2n[nH]c(-c3cccs3)c2C1C1CCCCC1` (stereo not given): 9.33 µM (active). Still for that read-out and setting: next, `COc1ccc(-c2n[nH]c(C)c2-c2ccc(Cl)cc2)c(O)c1`: 3.51 µM (active); `CCc1cc(-c2[nH]ncc2-c2ccc3c(c2)OCO3)c(O)cc1O`: 4.01 µM (active); `Cc1ccc(S(=O)(=O)Nc2ccc(NC(=O)Nc3cccc(C(F)(F)F)c3)cc2)cc1`: 31.5 µM (active). With `O=C(Nc1nnc(C2=COCCO2)o1)c1ccc(Cl)cc1`, the call was inactive. On to `Cc1cc(Cl)cc(Cl)c1OCC(=O)NCc1ccco1`, for which the Potency is 88.6 µM (active). Same read-out and setting: next, `CCCOC(=O)c1ccc(Oc2cn[nH]c2-c2ccc(OC)cc2O)cc1`: 13.1 µM (active); `COc1ccc2nc(NC(=O)c3cccc(OCc4c(C)noc4C)c3)sc2c1`: 33.6 µM (active).

Consider `O=C(/C=C/c1ccc(O)c(O)c1)c1ccc(S(=O)(=O)N2CCCCCC2)cc1`, for which the Potency was 1.31 µM (active). Still for that read-out and setting: next, `CCOc1ccc(-c2[nH]ncc2Oc2cccc(OC)c2)c(O)c1`: 2.96 µM (active); `CSCCC(NC(=O)c1ccc(Cl)cc1)C(=O)OCC(=O)Nc1ccc(C#N)cc1` (stereo not given): 46.2 µM (active); `Oc1ccccc1-c1cc(-c2ccccc2Cl)[nH]n1`: 1.62 µM (active). Still for that read-out and setting: next, `COc1ccc(C(Nc2ccccn2)c2c(NC(=O)c3ccco3)sc(C)c2C)cc1` (stereo not given): 62.7 µM (active); `Cc1[nH]nc(-c2ccc(O)cc2O)c1-c1ccc(Cl)cc1`: 9.99 µM (active). Consider `CCc1ccc(S(=O)(=O)/N=C2/C=C(Sc3ncn[nH]3)C(=O)c3ccccc32)cc1`, for which the Potency was 9.52 µM (active). The same measure, in the same setting: next, `Cc1ccc(C(=O)/C=C/c2c[nH]c3ccccc23)cc1`: 20.6 µM (active).
